Results on 40 compounds are retold here after PubChem BioAssay (NCI).

This is part of a sample that, as a whole, favours compounds with a hit. Of some 83,000 tested, about 20% had one in any assay.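 Treatment: one concentration, 48 hours, 96-well format. Scoring: percent growth, with anything below 10 considered active.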 Unmarked numbers belong to inactive results. Active and inactive are the calls of the source.

The test system of this test is NCI-H322M lung. Put plainly: NCI-60 one-dose screen, 48 h (100 = growth as untreated, 0 = no growth, -100 = all killed). The conditions noted are these: 10 µM unless noted. As to the method:
Growth inhibition of the NCI-H322M human Non-Small Cell Lung tumor cell line is measured as a screen for anti-cancer activity. Cells are grown in 96 well plates and exposed to the test compound for 48 hours. Compounds are tested at a single concentration, which is 10^-5 M for most compounds. The reported endpoint is percent growth (GI% or GIPRCNT), where numbers from 0 - 100% represent growth inhibition, and numbers from -100% - 0 represent cell death. For example, a value of 40 represents 60% growth inhibition. A value of 0 means no net growth occurred over the course of the experiment. A value of -40 indicates 40% of cells at the beginning of the experiment died by the end of the experiment. A value of -100 means all cells are dead at the end of the experiment.
NCI-60 Human Tumor Cell Lines Screen was performed using the standard one-dose NCI protocol, which is described in more detail at https://dtp.cancer.gov/discovery_development/nci-60/default.htm.
Compounds with GIPRCNT values below 10 were considered active. Activity score was based on GIPRCNT using the following formula: […]
Score is 0 for GIPRCNT values of 100 or above, 50 for GIPRCNT values of 0, and 100 for GIPRCNT values of -100.
As to `Cc1cc(N2CCCCC2)nc(N(CCNc2ccnc3cc(Cl)ccc23)Cc2ccco2)n1`, the growth is 68.9%.
To `Cc1cc(N2CCN(C)CC2)nc(N(CCNc2ccnc3cc(Cl)ccc23)Cc2ccco2)n1` belongs 51%.
To `COc1ccc(CCN2C(=O)C(C)(C)SC2=S)cc1OC` belongs 103%; to `C=C(C)[C@@H]1CC[C@]2(CN)CC[C@]3(C)[C@H](CC[C@@H]4[C@@]5(C)CCC(=O)NC(C)(C)[C@@H]5CC[C@]43C)[C@@H]12`, 89.1%.
For `COc1ccc(-c2nc(SCC(=O)Nc3ccc(C(C)=O)cc3)[nH]c(=O)c2C#N)cc1` the value was 101%; for `CC1(C)C(=O)CC[C@]2(C)[C@H]3C(=O)C=C4[C@@H]5C[C@@](C)(C(=O)NCCNCCN)CC[C@]5(C)CC[C@@]4(C)[C@]3(C)CC[C@@H]12`, 108%; for `Cc1cc(N(CCCNc2ccnc3cc(Cl)ccc23)Cc2ccco2)nc(N2CCOCC2)n1`, 72.6%.
Take `Cc1cc2nc3c4cc(O)ccc4n(CCN(C)C)c3nc2cc1C`: the growth is -11% (active).
For `COc1cc2nc(Cl)nc(Nc3cccc(C(=O)/C=C/c4ccccc4)c3)c2cc1OC` the value was 90.3%; for `C=C1C(=O)O[C@H]2[C@H]1CC/C(COC(=O)NCc1cc3ccccc3[nH]1)=C\CC[C@@]1(C)O[C@@H]21`, 88.3%; for `Cn1c(=O)c2c(ncn2CCC(=O)Nc2ccc(F)cc2)n(C)c1=O`, 105%.
For `CCC(c1ccc(OC)cc1)C(CC)c1ccc(O)c(CN2CCCCC2)c1` (stereo not given) the value was 70.7%; for `COc1cc(-c2cc3cc(O)ccc3oc2=O)cc(OC)c1OC`, 85.9%; for `Fc1ccc2[nH]cc(-c3nc(-c4c[nH]c5ncccc45)cs3)c2c1`, 74.6%.
Regarding `COC(=O)[C@]12CC[C@@H](C)[C@H](C)[C@@H]1C1=CC[C@@H]3[C@@]4(C)C[C@@H](OC(C)=O)[C@H](O)[C@@](C)(CO)[C@@H]4[C@H](O)C[C@@]3(C)[C@]1(C)CC2`, the growth is -93.2% (active).
For the compound `Nc1c(C(=O)Nc2cccc(Cl)c2)sc2ncc(Cl)cc12`, the growth is 64.7%.
Regarding `Cc1ccc(Nc2c(C(N)=O)cnc3ccc(S(=O)(=O)Nc4cc(C)on4)cc23)cc1`, the growth is 95.8%.
For `Nc1c(Cl)cc(N=Nc2ccccc2)cc1Cl` the value was 86.7%.
In the case of `OCC(CO)(CCl)CCl`, the growth was 112%.
With `Fc1ccc(Nc2nc(Nc3ccc(-c4nc5ccccc5[nH]4)cc3)nc(N3CCCC3)n2)cc1`, the growth was 96%.
To `NC(=O)[C@@H]1CC2CCC1C2` (stereo not given in full) belongs 110%; to `Brc1ccc(Cn2nnnc2-c2ccn(-c3ccccc3)n2)cc1`, 76.8%.
For the compound `Nc1nc2c3ccncc3cc(-c3cccc(Cl)c3)c2c2cnccc12`, the growth was 70.4%.
As for `Cc1nn(-c2ccc(Cl)cc2)c(=O)n1CCn1cnc2ccccc21`, the growth was 96.8%.
Turning to `O=C1CN(c2ccccc2)C(=O)C1C(=O)Nc1ccc(Cl)c(Cl)c1` (stereo not given), the growth is 19.6% [100 µM].
For `NC1(N)C=CC2=C(C=C1)C1(N)C3=C(C=CC(N)(N)C=C3)N2C2(N)C3=C(C=CC(N)(N)C=C3)N1C1=C2C=CC(N)(N)C=C1` the value was 99.8%.
Regarding `Cn1cnc2c1c(=O)n(CCC(=O)Nc1ccc(F)cc1)c(=O)n2C`, the growth is 107%.
To `Cc1cccc(C)c1NCc1nc(-c2ccccc2)n[nH]1` belongs 95.4%; to `Cc1ccc(/C=C(\C#N)c2cc3ccccc3n2C)cc1`, 58.7%; to `COc1cc(-c2cc3ncccc3c3nc(OCCN(C)C)c4cccnc4c23)cc(OC)c1OC`, 17.9%.
Turning to `O=C(N/N=C\c1ccccc1O)C1CC1`, the growth was 88.8%.
Turning to `COc1ccc2c(c1)C(Br)=C(CCO)C2c1ccccc1` (stereo not given), the growth was 15.8%.
As to `C=C(C)[C@@H]1CC[C@]2(C(=O)OC)CC[C@]3(C)[C@H](CC[C@@H]4[C@@](C)(CC/C(N)=N/O)[C@H](C(=C)C)CC[C@]43C)[C@@H]12`, the growth was 105%.
For the compound `O=[N+]([O-])c1cccc(/C=N\Nc2ccccc2)c1`, the growth is 81.1%.
To `CN(C)CCCCC(C(=O)CBr)(c1ccccc1)c1ccccc1` belongs 74.5%; to `COc1ccc(C(=O)c2ccc(C)cc2)c(OC)c1OC`, 111%; to `CCCCCCCC(=O)SCC/C=C/[C@@H]1CC(=O)NCc2cccc(n2)CN(Cc2ccc(Cl)cc2)CC(=O)N[C@@H](C(C)C)C(=O)O1`, 8.85% (active).
`C=C1CC[C@@H](C(=O)OC)Cc2nc(C)ccc21`: the growth was 109%.
For `N#C/C(=C\c1ccc(-c2ccc(F)cc2)o1)c1nc(-c2ccco2)cs1` the value was 93%.
For the compound `Cn1cc(-c2nc(-c3cn(C)c4ncccc34)cs2)c2cc(F)ccc21`, the growth was 57%.
